Assay outcomes: PubChem BioAssay, National Center for Advancing Translational Sciences (NCATS)
uPA generation – blocks generation of uPA at the cell surface. Potency, µM (series often up to 38.3 µM), for the others: top-dose activity change, negative = inhibition, most hits filed as inhibitors. cell surface uPA generation assay, qHTS. AID 540303. 0.31% of 330,000 active; active means well fitted inhibition curve with a large enough effect; inconclusive means small, poorly fitted or top-dose-only effect; inactive means no such curve, though single readings can be large or run the other way; tested in mouse RAW 264.7 cells; further: on the % scale 0 is the no-effect control and ±100 the full control effect; nearly all actives have a fitted effect of over 55% in size
NPC1 prom act – NPC1 promoter activation. Huh7 NPC1 promoter luciferase reporter, 24 h. 2.4% of 320,000 active. Potency, µM (doses to about 9.22 µM), for inactives: top-dose activation, actives largely listed as activators. AID 485313; further: % of control where 0% means no effect; nearly all actives have a fitted effect of over 60% in size
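Cells: Huh7 expressing luciferase under the NPC1 promoter, 1500/well. Seeded 2 h, compound added, incubated 24 h at 37 °C. Luciferase reagent, 10 min ambient, then luminescence.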
FLuc counter – firefly luciferase modulation, counter-screen for miR-21 project. purified FLuc, Km substrates, luminescence inhibition. Potency, µM (doses to about 57.5 µM), for inactives: at the top dose activity change, negative = inhibition, hits mostly inhibitors. 6.9% of 360,000 active. AID 588342;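 further: plate controls were vehicle for no effect and reference inhibitor for full effect; nearly all actives have a fitted effect of over 55% in size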
Target sequence (P08659 whole entry, looked up): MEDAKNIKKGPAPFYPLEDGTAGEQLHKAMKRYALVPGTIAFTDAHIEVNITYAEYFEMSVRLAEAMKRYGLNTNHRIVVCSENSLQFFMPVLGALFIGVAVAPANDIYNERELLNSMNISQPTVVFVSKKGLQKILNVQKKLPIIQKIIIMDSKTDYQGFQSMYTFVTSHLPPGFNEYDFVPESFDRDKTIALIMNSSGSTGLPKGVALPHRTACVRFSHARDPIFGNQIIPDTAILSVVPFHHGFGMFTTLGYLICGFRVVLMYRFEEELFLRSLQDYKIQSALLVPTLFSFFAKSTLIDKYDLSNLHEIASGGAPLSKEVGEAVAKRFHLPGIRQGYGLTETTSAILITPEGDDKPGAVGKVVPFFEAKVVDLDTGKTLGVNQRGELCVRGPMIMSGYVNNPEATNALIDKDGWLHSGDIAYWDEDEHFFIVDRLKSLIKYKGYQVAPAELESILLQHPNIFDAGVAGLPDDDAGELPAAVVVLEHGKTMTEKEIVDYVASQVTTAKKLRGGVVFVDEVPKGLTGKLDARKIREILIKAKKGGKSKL
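Purified P. pyralis luciferase, 10 nM final, with Km-level 10 uM D-luciferin and 10 uM ATP in 50 mM Tris acetate pH 7.5, 10 mM Mg acetate, 0.01% Tween-20, 0.05% BSA; 6-point qHTS titration about 60 µM downward; luminescence read.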
Rab9 promoter act – activates the Rab9 promoter; Huh7 Rab9 promoter-luciferase reporter, luminescence, 24 h; Potency, µM (titrated, usually from 9.22 µM), without a hit: at the top dose activation, negative = inhibition, hits mostly activators; 2.8% of 320,000 active; further: % of control where 0% means no effect; nearly all actives have a fitted effect of over 60% in size
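Huh7 cells stably carrying Rab9 promoter–luciferase reporter, plated 1500 cells/well, compound added after 2 h and incubated 24 h at 37 °C; luciferase luminescence then read after 10 min with detection reagent.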
ELG1 genotox – inducers of genotoxicity in HEK293T ELG1-luciferase cells; AID 504466; Potency, µM (top dose mostly 46 µM), inactives show top-dose activity change, positive = activation, most hits filed as activators; 1.3% of 330,000 active; HEK293T ELG1-luciferase reporter, luminescence, 16 h; further: % of control where 0% means no effect; nearly all actives have a fitted effect of over 60% in size
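After overnight (16 hr) compound treatment at 37 °C, ELG1-luciferase HEK293T cells were lysed with ONE-Glo; luminescence quantified 30 min later at room temperature.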
SMN2 splice up – increases expression of the SMN2 splice variant; Potency, µM (series often up to 46.1 µM), without a hit: at the highest dose activity change, positive = activation, actives largely listed as activators; HEK293 SMN2-luciferase splicing reporter, luminescence, 30-36 h; 2.8% of 210,000 active; further: % of control where 0% means no effect; nearly all actives have a fitted effect of over 55% in size
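qHTS luciferase splicing reporter: luminescence rises when SMN2 exon 7 is included in transfected HEK293 cells. Compound exposure lasted 30-36 h at 37C, with 4.5 mM final sodium butyrate as control, followed by a ONE-Glo read.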
Active calls of the source: *; ? = inconclusive; · = no result given; [ ] = remark or other dose. Most compounds without a hit are left out; they make up all but 7.3% or so of the library. Unless noted, the call rests on the fitted dose curve; in most records, active means well fitted curve in the direction sought with a large enough effect; inconclusive means small, poorly fitted or top-dose-only effect, or another doubt; inactive means no such curve, though single readings can be large; an effect the other way counts as inactive or inconclusive. Potency means the concentration at half of the fitted maximal effect.

SMILES	uPA generation	NPC1 prom act	FLuc counter	Rab9 promoter act	ELG1 genotox	SMN2 splice up
CC(=O)Nc1nc(CC(=O)c2ccccc2)cs1	-11%	1%	-6%	-5%	7%	-4%
CCn1c(CSc2nc3ccccc3s2)nnc1SCC(=O)c1ccc(O)cc1O	5%	-1%	5%	-5%	2%	?
CC(=O)Oc1ccc(C(=O)Nc2ccc(C3(C#N)CCCC3)cc2)cc1	10µM*	1.3µM*	?	2µM*	5%	·
O=c1c2cc(F)ccc2sn1-c1ccccc1	?	12%	?	1%	-2%	·
C=CCn1c(-c2cccc(OC)c2)nc2nc3ccccc3nc21	-7%	-1%	15µM*	-1%	-9%	-10%
O=C1CCC(C(=O)OCC(=O)c2c[nH]c3ccccc23)=NN1	0%	-1%	-5%	1%	0%	-4%
COc1ccccc1C(=O)NC(=O)Nc1ccc(-n2nc(C(F)(F)F)cc2C(F)(F)F)cc1	·	·	-1%	·	·	-11%
N#C/C(=N\Nc1ccc([N+](=O)[O-])cc1)C(N)=S	-24%	24%	17µM*	20%	-15%	·
Cc1cc(C(=O)COC(=O)Cn2c(C(F)(F)F)nc3ccccc32)c(C)n1Cc1ccco1	1%	0%	21µM*	7%	5%	0%
CC1(C(=O)O)CCC(C(=O)NNC(=O)c2ccccc2O)C1(C)C (stereo not given)	-1%	1%	0%	-1%	0%	·
COc1ccc(/C(C)=N/Nc2nc(C)c(C(C)=O)s2)cc1	-19%	-2%	?	-1%	3%	·
C1=C(CCNc2ncnc3c2[nH]c2ccccc23)CCCC1	-11%	-28%	19µM*	-33%	6%	-43%
CC(=C\c1ccccc1)/C=C1/SC(=S)N(CCC(=O)Nc2ccccn2)C1=O	·	-1%	-16%	0%	4%	·
O=c1oc2ccccc2n1CCCOc1ccccc1Cl	·	·	12µM*	·	·	20µM*
O=C(/C=C/c1ccccc1)Nc1nc(-c2ccncc2)cs1	-2%	1%	2.7µM*	-6%	-1%	-75%
COC(=O)C/C=C/[C@@H](C)[C@H](OC)c1c(Br)ccc2c1OCO2	·	·	·	·	·	4%
CCn1c(SCC(=O)Nc2ccc3c(c2)OCO3)nnc1-c1cnccn1	1%	2%	0%	0%	1%	-19%
CCOC(=O)c1sc(Nc2ccccc2)nc1C	-12%	4µM*	15µM*	4µM*	16µM*	3%
Cc1cccc(C)c1NC(=O)CN1C(=O)c2cccc3cccc1c23	·	·	3%	·	·	·
COc1cc(Cl)ccc1OCc1cc(C(=O)N2C[C@@H]3CCC[C@H]2C3)no1	2%	3.2µM*	9.5µM*	4µM*	2.9µM*	·
Cn1cccc1C(=O)OCC(=O)Nc1sccc1C#N	2%	·	·	·	21µM*	·
Cc1cccc(-n2c(O)c(C=Nc3cccc(O)c3)c3ccccc3c2=O)n1	-8%	-1%	-11%	1%	-7%	·
Cc1ccc2nc(-c3cccc(S(=O)(=O)N4CC(C)OC(C)C4)c3)cn2c1 (stereo not given)	-17%	1%	13µM*	-2%	?	·
CC1=NOC(=O)/C1=C/c1ccc(N(C)C)cc1	·	-1%	7.6µM*	1%	6%	·
COc1ccc(NC(=O)CSC2=Nc3ccccc3C3=NC(Cc4ccccc4)C(=O)N23)cc1 (stereo not given)	·	·	-2%	·	·	·
SMILES	uPA generation	NPC1 prom act	FLuc counter	Rab9 promoter act	ELG1 genotox	SMN2 splice up
Cc1ccc(Nc2nc(CSc3nnc(-c4ccccc4)n3C)cs2)cc1	-5%	?	1.2µM*	?	?	?
COc1ccc(-c2nc(-c3ccc(O)cc3O)cs2)cc1OC	-13%	16%	11µM*	?	?	?
Cc1ccccc1NS(=O)(=O)c1cc(C(=O)NCc2ccncc2)ccc1Cl	7%	2%	-2%	-2%	-2%	·
COC(=O)Cc1ccc(NC(=S)N2CCCC(CO)C2)cc1 (stereo not given)	-9%	?	0.85µM*	?	?	·
Cc1ccc2c(c1)sc1nc(=O)n(-c3ccc(Cl)cc3)c(=O)n12	5%	29%	-6%	27%	9%	-5%
COC(=O)c1sc(NC(=O)Cc2cccs2)nc1C	-12%	13%	?	27%	21µM*	?
CCc1ccccc1Nc1nc2cc(Cl)c(Cl)cc2nc1-n1nc(C)cc1C	·	·	3%	·	·	3%
CCn1nc(C)c(/C=N\NC(=O)c2cccc(OC)c2)c1C	0%	-4%	?	-4%	4%	-17%
CCOc1ccccc1NC(=O)n1ncc2c(C)cccc21	1%	4µM*	7.6µM*	2.5µM*	4%	·
N#C/C(=C\c1ccccc1)c1nc2ncccc2[nH]1	-5%	-3%	13µM*	5%	4%	2%
Cc1ccc(C(=O)Nc2cccc(N(C)S(C)(=O)=O)c2)cc1S(=O)(=O)Nc1ccccc1	8%	3%	-3%	-3%	-9%	-3%
Cn1cnc2c(ncn2[C@@H]2O[C@H](CO)[C@@H](O)[C@H]2O)c1=N	·	·	·	·	·	10%
Cc1nc(NC(=O)CSc2ccc(-c3nc4ccccc4[nH]3)cn2)sc1C	2%	?	-13%	?	?	17%
Cc1csc(NC(=O)C2CCCO2)n1 (stereo not given)	·	-1%	1%	-2%	1%	?
COc1ccc(CCNC(=O)c2cc(-c3ccc(C)c(C)c3O)n[nH]2)cc1OC	-2%	-1%	?	0%	-13%	-32%
O=C(CN1C(=O)c2ccccc2S1(=O)=O)NCc1ccccc1Cl	0%	-2%	-20%	3%	0%	2%
Clc1ccc(-c2csc(N3CCCCCC3)n2)cc1	-18%	5%	11µM*	5%	8%	·
CCCc1nc2ccccc2c(=O)n1/N=C/c1ccc(O)cc1O	-11%	-16%	0%	1%	-10%	-22%
CCc1c(C)nc2nncn2c1Nc1cccc(C)c1	·	·	-2%	·	·	-7%
Cc1cc(C(=O)Cn2nc(C(=O)O)c3ccccc3c2=O)c(C)n1CC(F)(F)F	2%	18%	3µM*	?	16%	5%
COc1ccc(C(=O)Nc2nc(-c3ccccc3)c(C(C)=O)s2)c(OC)c1	2%	25%	0.85µM*	?	?	1%
CC(=O)COc1ccc2cc(-c3ccccc3)c(=O)oc2c1	-5%	1.1µM*	?	1µM*	?	·
CCc1ccc(C(=O)c2cn(CC(=O)Nc3ccc4c(c3)OCO4)c3ccc(CC)cc3c2=O)cc1	·	·	-2%	·	·	9%
O=C(COc1cccc2cccnc12)Nc1nccs1	-6%	?	12µM*	4µM*	?	?
CCOc1ccccc1CNC(=O)c1ccc2c(c1)N(CC)CCS2	-19%	-2%	-1%	-1%	-6%	8%
